Holding throughout (assay): NCI-60 one-dose screen, 48 h (100 = growth as untreated, 0 = no growth, -100 = all killed)
For one experiment, the system named is MOLT-4 leukemia. Conditions: 10 µM.
The test system of the next experiment is SR leukemia. The note with it: 10 µM.
The next experiment deals with RPMI-8226 leukemia. Conditions: 10 µM.
Another experiment deals with OVCAR-8 ovarian. The note with it: 10 µM.
A further experiment relates to OVCAR-5 ovarian. The note with it: 10 µM.
A further experiment relates to OVCAR-4 ovarian. The note with it: 10 µM.
The next experiment concerns SK-OV-3 ovarian. The note with it: 10 µM.
The next experiment concerns IGROV1 ovarian. The note with it: 10 µM.
The test system of a further experiment is OVCAR-3 ovarian. The note with it: 10 µM.
Another experiment relates to HS 578T breast. The note with it: 10 µM.
The subject of another experiment is NCI/ADR-RES ovarian. The note with it: 10 µM.
In another experiment the test system is T-47D breast. The note with it: 10 µM.
Another experiment relates to BT-549 breast. Conditions: 10 µM.
A further experiment deals with MDA-MB-435 melanoma. Conditions: 10 µM.
The next experiment deals with SW-620 colon. The note with it: 10 µM.
Another experiment relates to MCF7 breast. Conditions: 10 µM unless noted.
The subject of the next experiment is HCT-116 colon. The note with it: 10 µM.
The test system of the next experiment is HCC-2998 colon. Conditions: 10 µM.
In another experiment the test system is KM12 colon. The note with it: 10 µM.

“And” between values parts separate entries of the source, which are not always exact repeats. Equal values may be shown once. This is part of a sample that, as a whole, favours compounds with a hit. Of some 83,000 tested, about 20% had one in any assay.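 Note: values are percent growth. 100 is the growth of untreated cells, values between 100 and 0 indicate rising inhibition; between -100 and 0 indicates cell death.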 The source made the active and inactive calls. Rule for the calls: active = growth percent below 10; inactive = the rest.

This is an account of results in PubChem BioAssay (NCI).

As for `[O-][n+]1ccccc1S`, the growth is 32.1% (inactive) in the experiment on MOLT-4 leukemia; 7.55% (active) in the experiment with SR leukemia; 5.89% (active) with RPMI-8226 leukemia; 17.2% (inactive) in the experiment on OVCAR-8 ovarian; 59.1% (inactive) in the experiment with OVCAR-5 ovarian; 36.2% (inactive) in the experiment on OVCAR-4 ovarian. The growth in the experiment with SK-OV-3 ovarian was 91.1% (inactive); in the experiment with IGROV1 ovarian, 6.4% (active); in the experiment with OVCAR-3 ovarian, 16.9% (inactive); with HS 578T breast, 64% (inactive); in the experiment with NCI/ADR-RES ovarian, 37% (inactive); with T-47D breast, 53.4% (inactive). Also, the growth in the experiment with BT-549 breast was 93.5% (inactive); with MDA-MB-435 melanoma, 53.8% (inactive); in the experiment with SW-620 colon, 42% (inactive); in the experiment on MCF7 breast it was 25.3% (inactive); with HCT-116 colon, -9.38% (active); in the experiment with HCC-2998 colon, 76.7% (inactive). In the experiment with KM12 colon, the growth is 46.5% (inactive).

As to `O=[N+]([O-])c1ccc(Br)c([N+](=O)[O-])c1`, the growth with MOLT-4 leukemia was 68.4% (inactive); in the experiment with SR leukemia, 21.8% (inactive); in the experiment with RPMI-8226 leukemia, 102% (inactive); with OVCAR-8 ovarian, 91.9% (inactive); with OVCAR-5 ovarian it was 108% (inactive); in the experiment on OVCAR-4 ovarian, 103% (inactive). In addition, the growth in the experiment on SK-OV-3 ovarian is 113% (inactive); with IGROV1 ovarian it was 63.5% (inactive); in the experiment on OVCAR-3 ovarian, 87.8% (inactive); with HS 578T breast, 105% (inactive); with NCI/ADR-RES ovarian, 99% (inactive); with T-47D breast, 54.4% (inactive). Besides, the growth was 104% (inactive) with BT-549 breast; 102% (inactive) in the experiment on MDA-MB-435 melanoma; 44.4% (inactive) with SW-620 colon; 52.5% (inactive) in the experiment on MCF7 breast; 32.3% (inactive) with HCT-116 colon; 96.2% (inactive) in the experiment on HCC-2998 colon. In the experiment on KM12 colon, the growth was 53.6% (inactive).

`COc1cc(/C=C\[N+](=O)[O-])ccc1O`: the growth was 27% (inactive) and 79.2% (inactive) in the experiment on MOLT-4 leukemia; 8.06% (active) and 40% (inactive) in the experiment with SR leukemia; -14.8% (active) and 27.5% (inactive) with RPMI-8226 leukemia; 65.9% (inactive) and 93.9% (inactive) in the experiment with OVCAR-8 ovarian; 93.6% (inactive) and 105% (inactive) in the experiment with OVCAR-5 ovarian; 92.6% (inactive) and 113% (inactive) in the experiment on OVCAR-4 ovarian. Besides, the growth in the experiment with SK-OV-3 ovarian was 101% (inactive) and 97% (inactive); in the experiment with IGROV1 ovarian, 80.8% (inactive) and 75.4% (inactive); in the experiment with OVCAR-3 ovarian, 62.4% (inactive) and 71.5% (inactive); in the experiment on HS 578T breast it was 106% (inactive) and 94.5% (inactive); in the experiment with NCI/ADR-RES ovarian, 83.4% (inactive) and 98.4% (inactive); in the experiment with T-47D breast, 32.5% (inactive) and 71.1% (inactive). Further, the growth in the experiment with BT-549 breast was 56% (inactive); in the experiment with MDA-MB-435 melanoma, 78.5% (inactive) and 51.3% (inactive); in the experiment on SW-620 colon, 7.29% (active) and 67.5% (inactive); with MCF7 breast it was 9.85% (active) and 23.9% (inactive); in the experiment on HCT-116 colon, 59.3% (inactive) and 32.9% (inactive); in the experiment with KM12 colon, 80.2% (inactive) and 77.4% (inactive).

On to `CC/C(=C/c1ccc(OC)cc1OC)[N+](=O)[O-]`, for which the growth with MOLT-4 leukemia is 6.34% (active); in the experiment on SR leukemia, 2.47% (active); with RPMI-8226 leukemia it was -7.24% (active); in the experiment on OVCAR-8 ovarian, 18.4% (inactive); in the experiment on OVCAR-5 ovarian, 35.9% (inactive); in the experiment with OVCAR-4 ovarian it was 93.7% (inactive). The growth in the experiment with SK-OV-3 ovarian was 124% (inactive); in the experiment with IGROV1 ovarian, 39.6% (inactive); with OVCAR-3 ovarian it was 58.7% (inactive); in the experiment on HS 578T breast, 77.6% (inactive); in the experiment on NCI/ADR-RES ovarian, 41.8% (inactive); in the experiment with T-47D breast it was -12.9% (active). In addition, the growth was 37.1% (inactive) with BT-549 breast; 46% (inactive) in the experiment with MDA-MB-435 melanoma; -20.1% (active) in the experiment on SW-620 colon; 0.465% (active) in the experiment with MCF7 breast; -58.8% (active) with HCT-116 colon; 102% (inactive) in the experiment with HCC-2998 colon. In addition, the growth in the experiment on KM12 colon was 25.5% (inactive).

Consider `COc1cc([C@@H]2c3cc4c(c(O)c3C[C@H]3COC(=O)[C@@H]32)OCO4)cc(OC)c1OC`, for which the growth is -30.2% (active) with MOLT-4 leukemia; -3.92% (active) in the experiment with SR leukemia; -53.3% (active) with RPMI-8226 leukemia; 16.4% (inactive) with OVCAR-8 ovarian; 32.8% (inactive) in the experiment on OVCAR-5 ovarian; 49.9% (inactive) in the experiment with OVCAR-4 ovarian. In addition, the growth is -0.464% (active) in the experiment on SK-OV-3 ovarian; -32.1% (active) with IGROV1 ovarian; -48.9% (active) in the experiment with OVCAR-3 ovarian; -10.6% (active) in the experiment with HS 578T breast; -28.9% (active) in the experiment with NCI/ADR-RES ovarian; 60.8% (inactive) in the experiment with T-47D breast. Moreover, the growth is -12.9% (active) with BT-549 breast; -19.6% (active) in the experiment on MDA-MB-435 melanoma; 15.9% (inactive) in the experiment on SW-620 colon; 8.86% (active) in the experiment with MCF7 breast; -38.4% (active) in the experiment with HCT-116 colon; -54.8% (active) with HCC-2998 colon. Moreover, the growth in the experiment on KM12 colon is 0.358% (active).

Turning to `O=c1[nH]c2ccccc2n1C1CCN(CCCC(c2ccc(F)cc2)c2ccc(F)cc2)CC1`, the growth with MOLT-4 leukemia is -34% (active) and 15.3% (inactive); in the experiment with SR leukemia, -50.8% (active) and -35.4% (active); in the experiment with RPMI-8226 leukemia it was 11.2% (inactive) and 0.602% (active); with OVCAR-8 ovarian, 44.3% (inactive); in the experiment on OVCAR-5 ovarian, 38.3% (inactive); in the experiment on OVCAR-4 ovarian it was 55.6% (inactive) and 70.2% (inactive). Further, the growth in the experiment on SK-OV-3 ovarian was 85.8% (inactive) and 78.4% (inactive); with IGROV1 ovarian, 71.3% (inactive) and 55.5% (inactive); in the experiment with OVCAR-3 ovarian, -74.2% (active) and 39.5% (inactive); in the experiment with HS 578T breast, 55.2% (inactive) and -34.7% (active); in the experiment with NCI/ADR-RES ovarian it was 48.3% (inactive) and 23.7% (inactive); in the experiment with T-47D breast it was 55.7% (inactive) and 10.2% (inactive). The growth in the experiment on BT-549 breast was 35.8% (inactive) and 18.5% (inactive); in the experiment on MDA-MB-435 melanoma, -81% (active) and 19% (inactive); with SW-620 colon, -21.1% (active) and 19.2% (inactive); with MCF7 breast it was 65% (inactive) and 6.06% (active); in the experiment on HCT-116 colon it was -68.6% (active) and -39.9% (active); in the experiment on HCC-2998 colon it was 7.86% (active) and -80.1% (active). Besides, in the experiment on KM12 colon, the growth was -0.627% (active) and 25.7% (inactive).

As to `COc1ccccc1[As]=[As]c1ccccc1OC` (configuration not stated), the growth is -9.7% (active) with MOLT-4 leukemia; -2.26% (active) in the experiment on SR leukemia; -15.1% (active) in the experiment on RPMI-8226 leukemia; -83.1% (active) in the experiment on OVCAR-8 ovarian; -93.2% (active) in the experiment on OVCAR-5 ovarian; -85.1% (active) with OVCAR-4 ovarian. The growth in the experiment with SK-OV-3 ovarian is -99.7% (active); with IGROV1 ovarian, -76.9% (active); in the experiment with OVCAR-3 ovarian, -93.3% (active); in the experiment with HS 578T breast it was -11.6% (active); in the experiment with NCI/ADR-RES ovarian, -72% (active); in the experiment with T-47D breast it was -47.2% (active). For the same compound, the growth in the experiment with BT-549 breast is -91.9% (active); in the experiment with MDA-MB-435 melanoma it was -73.2% (active); in the experiment on SW-620 colon, -66.3% (active); in the experiment on MCF7 breast, -38.3% (active); in the experiment on HCT-116 colon it was -71.3% (active); with HCC-2998 colon, -98.2% (active). Besides, the growth with KM12 colon is -81.8% (active).
